Out of some 3,300 compounds screened, about 280 (8.5%) were called active. This excerpt belongs to a sample that is enriched for actives. A number with no mark means an inactive call.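 Rule for the calls: active = mean growth inhibition over the two runs of 50% or more; inactive = mean growth inhibition under 50%.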
experiment: A549 NSCLC cell proliferation inhibitors – ATP luminescence, human non-small cell lung line, primary screen (AID 371); settings: at 10 µM, stronger effect = higher value;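 note: compound exposure lasted 72 h before the ATP read; 0% = untreated cell signal and 100% = no luminescence left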

SMILES	growth inhibition
CCCCCCn1c(O)c(C=Nc2c(C)n(C)n(-c3ccccc3)c2=O)c(=O)[nH]c1=O	6.23%
COCCOC(=O)c1c(N)n(Cc2ccco2)c2nc3ccccc3nc12	12.9%
CC(C)[C@H]1C(=O)N2CCC[C@H]2[C@]2(O)O[C@](NC(=O)[C@@H]3C=C4c5cccc6[nH]cc(c56)C[C@H]4N(C)C3)(C(C)C)C(=O)N12	37.3%
O=C(CCCN1CCC2(CC1)C(=O)NCN2c1ccccc1)c1ccc(F)cc1	54.1% (active)
CCOc1ccccc1-n1c(O)c(C=Nc2ccc(N(CC)CC)cc2)c(=O)[nH]c1=O	45.4%
CCCN(CC#CCO)CCC	0.1%
CCC(=NCCN1CCCCC1)c1c(O)n(C)c(=O)n(C)c1=O	-4.37%
CN1CCc2nc(SCC(=O)OC(C)(C)C)c(C#N)cc2C1	25.1%
CCN(CC)CCCNC(=O)c1c(O)c2ccccc2n(Cc2ccccc2)c1=O	91.6% (active)
Clc1ccc(COC(Cn2ccnc2)c2ccc(Cl)cc2Cl)cc1 (stereo not given)	91.6% (active)
O=P(c1ccccc1)(c1ccccc1)N1CCCCC1	8.66%
CCOC(C(=O)OCC(O)CN(CC)CC)(c1ccccc1)c1ccccc1 (stereo not given)	15.7%
O=c1[nH]c(O)c(C=NC2CCN(Cc3ccccc3)CC2)c(=O)[nH]1	6%
O=c1[nH]c(=O)n(Cc2ccco2)c(O)c1C=NCc1ccc2c(c1)OCO2	18.1%
CC1=C(C(=O)OC(C)C)[C@]2(C(=O)N(CC(N)=O)c3ccccc32)C(C#N)=C(N)O1	5.06%
CN(C)CCOC(=O)c1cn(Cc2ccccc2)c2ccccc12	61.2% (active)
CC1CN=C(Nc2ccc(N(C)C)cc2)S1 (stereo not given)	0.47%
Cc1c(N=Cc2c(O)n(Cc3ccco3)c(=O)[nH]c2=O)c(=O)n(-c2ccccc2)n1C	-0.44%
O=c1c(C=NCCN2CCNCC2)c(O)n(C2CCCCC2)c(=O)n1C1CCCCC1	82.3% (active)
Clc1ccc(CSC(Cn2ccnc2)c2ccc(Cl)cc2Cl)cc1 (stereo not given)	93.2% (active)
Cc1ccc2c(c1)[C@@H]1CN(C)CC[C@@H]1N2C(=O)Nc1cccc(C(F)(F)F)c1	83% (active)
OC1(c2ccc(F)cc2)CCNC1 (stereo not given)	-3.04%
O=c1[nH]c(=O)n(C2CCCCC2)c(O)c1C=NCCCn1ccnc1	3.81%
C[C@H]1CCCC(=O)CCCCCc2cc(O)cc(O)c2C(=O)O1	52.1% (active)

SMILES	growth inhibition
c1ccc2c(c1)[nH]c1cnccc12	-5.8%
Cc1c2ccncc2c(C)c2c1[nH]c1ccccc12	95% (active)
O=c1[nH]c(=O)n(-c2cccc(Cl)c2)c(O)c1C=NCCN1CCCCC1	4.68%
CCCCCCn1c(O)c(C=NCCN2CCCCC2)c(=O)[nH]c1=O	-5.08%
O=C(O)CCCc1ccc(N(CCCl)CCCl)cc1	50.8% (active)
O=C1C2CCN(CC2)[C@@H]1Cc1ccc2ccccc2c1O	7.73%
CCCCCCn1c(O)c(C(C)=NC)c(=O)[nH]c1=O	8.94%
O=C(COc1ccc2ccccc2c1)N1CCN(C2CCN(Cc3ccccc3)CC2)CC1	36.9%
CN1CCC(OC(=O)C2c3ccccc3Oc3ccccc32)CC1	13%
CC(=O)C1(c2ccccc2)CCNCC1	2.01%
CC(C)(C)OC(=O)c1c(N)n(Cc2ccco2)c2nc3ccccc3nc12	56.9% (active)
CC(C)[C@@]1(NC(=O)[C@@H]2C[C@@H]3c4cccc5[nH]cc(c45)C[C@H]3N(C)C2)O[C@@]2(O)[C@@H]3CCCN3C(=O)[C@H](Cc3ccccc3)N2C1=O	85.1% (active)
COc1cccc(CN2CCN(C(=O)COc3ccc4ccccc4c3)CC2)c1	33.9%
O=C(c1ccco1)C12CN3CN(CN(C3)C1)C2	-3.02%
CC(=O)OC1(c2ccc(C)cc2)CN2CCC1c1ccccc12 (stereo not given)	6.24%
CCC(=NCCOc1ccc(Cl)cc1)c1c(O)n(C)c(=O)n(C)c1=O	55.2% (active)
O=c1[nH]c(=O)n(CCc2ccccc2)c(O)c1C=NCCN1CCNCC1	-7.13%
CCOc1ccc(-n2c(O)c(C=Nc3ccc(N(CC)CC)cc3)c(=O)[nH]c2=O)cc1	9.98%
CCCCOCCCn1c(N)c(C(=O)OCCOC)c2nc3ccccc3nc21	23.4%
CCCc1nc2ccccc2c(=O)n1-c1ccccc1OC	-0.02%
CCCCOCCCn1c(N)c(C(=O)OC(C)COC)c2nc3ccccc3nc21 (stereo not given)	36.6%
C=CCn1c(O)c(C=NCCN(C)C)c(=O)[nH]c1=O	2.68%
OC(Cc1ccccc1)(c1ccccc1)C1CN2CCC1CC2 (stereo not given)	34.4%
CCCCSP1(=S)NCCCN1	2.57%

SMILES	growth inhibition
OCCOCC#CCN1CCOCC1	0.81%
COc1ccc(Cn2c(O)c(C=NCCCn3ccnc3)c(=O)[nH]c2=O)cc1	-7.41%
CCCCSP1(=S)NCCCO1 (stereo not given)	19.6%
COc1ccc2[nH]cc(CCN(C)C)c2c1	1.86%
COc1ccc(C2SCC(=O)Nc3c2c(=O)[nH]n3C2CCCCCC2)cc1 (stereo not given)	25.3%
CC1(C)NCCN2C(=O)CSC21 (stereo not given)	-1.76%
O=C(Nc1ccncc1)c1c(O)c2ccccc2n(Cc2ccccc2)c1=O	68.1% (active)
COCC(C)OC(=O)c1c(N)n(Cc2ccco2)c2nc3ccccc3nc12 (stereo not given)	14%
COc1ccc(C(=O)CN2CCOCC2)cc1F	16%
O=c1[nH]c(=O)n(CCc2ccccc2)c(O)c1C=NCCCn1ccnc1	-3.73%
CC1CCC(C(C)C)C(OP(N)(=O)c2ccccc2)C1 (stereo not given)	16.9%
Cc1c(N=Cc2c(O)n(CCc3ccccc3)c(=O)[nH]c2=O)c(=O)n(-c2ccccc2)n1C	79.2% (active)
C[C@@]1(CO)[C@H](O)CC[C@@]2(C)[C@H]1CC[C@H]1C[C@@H]3C[C@@]12CC[C@]3(O)CO	69.6% (active)
O=c1[nH]c(=O)n(Cc2ccccc2)c(O)c1C=NCCN1CCNCC1	4.69%
Cn1c(O)c(C=NCCCNC2CCCCC2)c(=O)n(C)c1=O	0.52%
CCN(CC)CCN=Cc1c(O)n(CCc2ccccc2)c(=O)[nH]c1=O	2.4%
Cn1c(O)c(C(=O)c2ccccc2Cl)c(=O)n(C)c1=O	2.11%
CCCCNC(=O)Nc1ccc(C(O)(C(=O)OCC)C(F)(F)F)cc1 (stereo not given)	-3.41%
CC(C)[C@@]1(NC(=O)[C@@H]2C=C3c4cccc5[nH]cc(c45)C[C@H]3N(C)C2)O[C@@]2(O)[C@@H]3CCCN3C(=O)[C@H](Cc3ccccc3)N2C1=O	35.2%
c1ccc(Cn2ccnc2)cc1	8.97%
CCOc1ccc(Cc2c(O)[nH]c(=O)[nH]c2=O)cc1	-5.3%
C=CCC1(CN2CCCCCC2=O)C(=O)NC(=O)NC1=O	2.99%
CNCCc1nc(N)n[nH]1	1.61%
CCCC12CN3CN(C1)CC(CCC)(C3)C2O (stereo not given)	-0.83%

SMILES	growth inhibition
OC(c1ccc(F)cc1)C(c1ccccc1)N1CCOCC1 (stereo not given)	7.16%
COCCOC(=O)C1=C(N)Oc2c(c(=O)oc3ccccc23)[C@@]12C(=O)Nc1ccccc12	-4.66%
CCCCC1(CN2CCCC2=O)C(=O)NC(=O)NC1=O	3.02%
Clc1ccc(COC(Cn2ccnc2)c2ccc(Cl)cc2Cl)c(Cl)c1 (stereo not given)	92.5% (active)
CC(=NCCO)c1c(O)n(C)c(=O)n(C)c1=O	-4.52%
CCCCNC(=O)Nc1ccc(C(O)(C(=O)OC)C(F)(F)F)cc1 (stereo not given)	-4.53%
CN1CCc2c(c(N3CCCCC3)nc3n[nH]c(N)c23)C1	0.74%
C[C@H]1CCC/C=C/C2C[C@H](O)CC2[C@H](O)/C=C/C(=O)O1 (stereo not given in full)	76% (active)
Cc1c(N=Cc2c(O)n(CCc3ccc(F)cc3)c(=O)[nH]c2=O)c(=O)n(-c2ccccc2)n1C	12.3%
CCN(CC)c1ccc(N=Cc2c(O)n(-c3ccccc3C)c(=O)[nH]c2=O)cc1	29.6%
Nc1c(C(=O)NCc2ccco2)c2nc3ccccc3nc2n1Cc1ccc(F)cc1	86.7% (active)
C=CCn1c(O)c(C=Nc2ccc(N(CC)CC)cc2)c(=O)[nH]c1=O	4.7%
CCOC(=O)c1cc(C)n(CCc2cnc[nH]2)c1C	9.02%
CCOc1ccccc1-n1c(O)c(C=Nc2c(C)n(C)n(-c3ccccc3)c2=O)c(=O)[nH]c1=O	0.12%
CCOCCN1CCC(OC(C)=O)C(C)C1 (stereo not given)	1.45%
O=c1[nH]c(=O)n(Cc2ccco2)c(O)c1C=NCCN1CCOCC1	0.93%
O=C1c2ccccc2C(=O)N1Cc1nc2ccccc2c(=O)n1-c1cccnc1	-0.22%
COc1cc2[nH]c(=O)n(-c3cccc(Cl)c3)c(=O)c2cc1OC	3.67%
O=c1[nH]c(=O)n(Cc2ccccc2)c(O)c1C=NCCN1CCOCC1	-6.38%
CC(C)OC(=O)c1c(N)n(Cc2ccco2)c2nc3ccccc3nc12	18.6%
CCN(CC)CCCC(C)N=C(c1ccccc1)c1c(O)n(C)c(=O)n(C)c1=O (stereo not given)	7.06%
COc1cccc(-n2c(C)nc3ccccc3c2=O)c1	9.28%
Nc1c(C(=O)NCc2ccco2)c2nc3ccccc3nc2n1CCN1CCCCC1	91.8% (active)

Reference: PubChem BioAssay AID371 (SRMLSC, 2006)
